Data: PubChem BioAssay AID1159580 (chemical genetic matrix, 2015)
About 2,000 (36%) of roughly 5,500 compounds were called active. Roughly 18% stayed inconclusive and do not appear here. No stated cut-off is given here; in the data, active means normalized growth mostly below about 0.91 (no sharp cut-off); inconclusive means no clear call, values can overlap the other calls; inactive means mostly above about 0.92. This is one part of the list.

Assay: chemical genetic growth profiling, strain panel (AID 1159580);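 further: tested at 20 µM; growth read once vehicle control cultures reached saturation at 30 °C; 1 = growth at the plate median or of vehicle wells; lower values mean less growth of the strain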
Settings: S. cerevisiae deletion strains, growth OD

Measured: normalized growth

COc1cc2c(cc1OC)[C@@H]1C(=O)c3ccc(O)c(CC=C(C)C)c3O[C@@H]1CO2
inactive: locus YAL026C, strain drs2, active compounds read low 1.01 | locus YAL030W, strain snc1, active compounds read low 1.03 | locus YBL061C, strain skt5, active compounds read low 0.958 | locus YBR009C, strain hhf1, active compounds read low 1.03 | locus YBR021W, strain FUR4, active compounds read low 0.989 | locus YBR023C, strain chs3, active compounds read low 0.987 | locus YBR171W, strain sec66, active compounds read low 0.998 | locus YBR229C, strain ROT2, active compounds read low 0.986 | locus YBR231C, strain swc5, active compounds read low 1.01 | locus YCL011C, strain gbp2, active compounds read low 1.06 | locus YCL016C, strain dcc1, active compounds read low 0.965 | locus YCL029C, strain bik1, active compounds read low 0.984 | locus YCL061C, strain MRC1, active compounds read low 0.985 | locus YCL069W, strain vba3, active compounds read low 1 | locus YCR088W, strain abp1, active compounds read low 1 | locus YDL005C, strain med2, active compounds read low 1.05 | locus YDL035C, strain GPR1, active compounds read low 1.02 | locus YDL040C, strain nat1, active compounds read low 0.975 | locus YDL074C, strain BRE1, active compounds read low 0.961 | locus YDL101C, strain DUN1, active compounds read low 0.969 | locus YDL134C, strain PPH21, active compounds read low 0.967 | locus YDL185W, strain tfp1, active compounds read low 0.974 | locus YDL192W, strain arf1, active compounds read low 1.03 | locus YDR001C, strain nth1, active compounds read low 1.01 | locus YDR069C, strain doa4, active compounds read low 1.08 | locus YDR101C, strain arx1, active compounds read low 1.05 | locus YDR137W, strain rgp1, active compounds read low 1.02 | locus YDR159W, strain sac3, active compounds read low 1.07 | locus YDR162C, strain NBP2, active compounds read low 0.978 | locus YDR195W, strain ref2 0.963 | locus YDR297W, strain sur2, active compounds read low 1.05 | locus YDR318W, strain mcm21, active compounds read low 1.01 | locus YDR334W, strain swr1, active compounds read low 1 | locus YDR335W, strain msn5, active compounds read low 1.02 | locus YDR388W, active compounds read low 0.982 | locus YDR392W, strain spt3, active compounds read low 0.91 | locus YDR502C, strain sam2, active compounds read low 0.971 | locus YEL003W, strain gim4, active compounds read low 1.03 | locus YEL037C, strain rad23, active compounds read low 1.03 | locus YEL061C, strain CIN8 (second series), active compounds read low 1.06 | locus YEL061C, strain CIN8, active compounds read low 0.992 | locus YER015W, strain faa2, active compounds read low 1.01 | locus YER016W, strain bim1, active compounds read low 1.07 | locus YER110C, active compounds read low 0.966 | locus YER111C, strain swi4, active compounds read low 1.02 | locus YER155C, strain BEM2 (second series), active compounds read low 0.979 | locus YER155C, strain BEM2, active compounds read low 0.982 | locus YER167W, strain BCK2, active compounds read low 0.998 | locus YFR010W, strain ubp6, active compounds read low 1.01 | locus YGL078C, strain dbp3, active compounds read low 1.02 | locus YGL086W, strain mad1, active compounds read low 1.02 | locus YGL167C, strain pmr1, active compounds read low 0.988 | locus YGL173C, strain kem1, active compounds read low 1.01 | locus YGL227W, strain vid30, active compounds read low 0.997 | locus YGL240W, strain doc1, active compounds read low 1.03 | locus YGL248W, strain PDE1, active compounds read low 0.932 | locus YGL253W, strain hxk2, active compounds read low 1.02 | locus YGR078C, strain PAC10, active compounds read low 0.975 | locus YGR135W, strain pre9, active compounds read low 0.952 | locus YGR229C, strain SMI1, active compounds read low 1.19 | locus YGR252W, strain gcn5, active compounds read low 0.999 | locus YHR013C, strain ard1, active compounds read low 1.02 | locus YHR027C, strain rpn1, active compounds read low 1.03 | locus YHR030C, strain SLT2, active compounds read low 0.994 | locus YHR079C, strain IRE1 (second series), active compounds read low 1 | locus YHR094C, strain hxt1, active compounds read low 0.988 | locus YHR129C, strain ARP1, active compounds read low 0.984 | locus YHR142W, strain chs7, active compounds read low 1.02 | locus YHR200W, strain rpn10, active compounds read low 1 | locus YIL066C, strain RNR3, active compounds read low 0.981 | locus YIL073C, strain SPO22, active compounds read low 0.913 | locus YIL125W, strain kgd1, active compounds read low 0.994 | locus YIR030C, strain dcg1, active compounds read low 0.981 | locus YJL092W, strain hpr5, active compounds read low 1 | locus YJL095W, strain BCK1 (second series), active compounds read low 1.02 | locus YJL095W, strain BCK1, active compounds read low 0.953 | locus YJL115W, strain asf1, active compounds read low 1.06 | locus YJL134W, strain LCB3, active compounds read low 0.978 | locus YJL154C, strain vps35, active compounds read low 1.01 | locus YJL164C, strain tpk1, active compounds read low 1.02 | locus YJL166W, strain qcr8, active compounds read low 1.06 | locus YJL168C, strain set2, active compounds read low 0.979 | locus YJL187C, strain SWE1 (second series), active compounds read low 0.951 | locus YJR043C, strain POL32, active compounds read low 1.05 | locus YKL009W, strain mrt4, active compounds read low 0.93 | locus YKL068W, active compounds read low 0.969 | locus YKL085W, strain MDH1 (second series), active compounds read low 0.963 | locus YKL085W, strain MDH1, active compounds read low 0.963 | locus YKL160W, strain elf1, active compounds read low 1.02 | locus YKR001C, strain vps1, active compounds read low 1.02 | locus YKR026C, strain gcn3, active compounds read low 1 | locus YKR091W, strain srl3, active compounds read low 1.03 | locus YLL001W, strain dnm1, active compounds read low 1 | locus YLL026W, active compounds read low 1.03 | locus YLR027C, strain aat2, active compounds read low 1.07 | locus YLR039C, strain RIC1, active compounds read low 0.925 | locus YLR058C, strain SHM2, active compounds read low 0.98 | locus YLR102C, strain apc9, active compounds read low 0.991 | locus YLR221C, strain rsa3, active compounds read low 1.04 | locus YLR258W, strain gsy2, active compounds read low 1.06 | locus YLR262C, strain YPT6 (second series), active compounds read low 0.97 | locus YLR262C, strain YPT6, active compounds read low 0.906 | locus YLR268W, strain sec22, active compounds read low 1.02 | locus YLR320W, strain mms22, active compounds read low 0.961 | locus YLR330W, strain CHS5, active compounds read low 0.99 | locus YLR342W, strain FKS1 (second series), active compounds read low 1.06 | locus YLR342W, strain FKS1, active compounds read low 1.02 | locus YLR357W, strain rsc2, active compounds read low 1.05 | locus YLR370C, strain arc18, active compounds read low 1 | locus YLR371W, strain rom2, active compounds read low 1.02 | locus YLR384C, strain iki3, active compounds read low 0.971 | locus YLR418C, strain cdc73, active compounds read low 1 | locus YML016C, strain PPZ1, active compounds read low 1 | locus YML032C, strain rad52, active compounds read low 1.01 | locus YML120C, strain ndi1, active compounds read low 0.976 | locus YML124C, strain tub3, active compounds read low 0.989 | locus YMR058W, strain fet3, active compounds read low 1 | locus YMR078C, strain ctf18, active compounds read low 1.01 | locus YMR125W, strain sto1, active compounds read low 1.01 | locus YMR129W, active compounds read low 1.01 | locus YMR205C, strain PFK2, active compounds read low 1.02 | locus YMR223W, strain ubp8, active compounds read low 0.995 | locus YMR231W, strain pep5, active compounds read low 0.959 | locus YMR307W, strain GAS1, active compounds read low 1.1 | locus YNL067W, strain RPL9B, active compounds read low 0.958 | locus YNL071W, strain lat1, active compounds read low 1.02 | locus YNL128W, strain TEP1, active compounds read low 0.966 | locus YNL209W, strain ssb2, active compounds read low 1.05 | locus YNL233W, strain BNI4, active compounds read low 0.947 | locus YNL248C, strain rpa49, active compounds read low 1.01 | locus YNL250W, strain rad50, active compounds read low 0.923 | locus YNL271C, strain bni1, active compounds read low 1 | locus YNL298W, strain CLA4, active compounds read low 0.959 | locus YNL307C, strain MCK1, active compounds read low 0.967 | locus YNL322C, strain KRE1 (second series), active compounds read low 1.04 | locus YNL322C, strain KRE1, active compounds read low 0.985 | locus YNR049C, strain mso1, active compounds read low 0.999 | locus YNR052C, strain pop2, active compounds read low 0.986 | locus YOL012C, strain htz1 0.715 | locus YOL147C, strain pex11, active compounds read low 0.987 | locus YOR001W, strain rrp6, active compounds read low 1.05 | locus YOR061W, strain CKA2, active compounds read low 0.99 | locus YOR069W, strain VPS5, active compounds read low 0.98 | locus YOR070C, strain gyp1, active compounds read low 1.02 | locus YOR080W, strain dia2, active compounds read low 1.07 | locus YOR083W, strain WHI5, active compounds read low 1 | locus YOR136W, strain idh2, active compounds read low 0.98 | locus YOR144C, strain elg1, active compounds read low 0.993 | locus YOR184W, strain ser1, active compounds read low 1.08 | locus YOR265W, strain rbl2, active compounds read low 1 | locus YOR270C, strain vph1, active compounds read low 0.971 | locus YOR290C, strain snf2, active compounds read low 1.01 | locus YOR316C, strain cot1, active compounds read low 0.966 | locus YPL051W, strain arl3, active compounds read low 1 | locus YPL055C, strain LGE1, active compounds read low 1.01 | locus YPL078C, strain atp4, active compounds read low 1.01 | locus YPL106C, strain sse1, active compounds read low 1.11 | locus YPR119W, strain clb2, active compounds read low 0.986 | locus YPR141C, strain kar3, active compounds read low 1.01 | locus YPR163C, strain tif3, active compounds read low 1.01 | locus YPR167C, strain met16, active compounds read low 0.987 | strain wtn01, active compounds read low 1.04
active: locus YAL021C, strain ccr4, active compounds read low 1.12 [resistant] | locus YBR279W, strain paf1, active compounds read low 1.12 [resistant] | locus YJL129C, strain trk1, active compounds read low 1.17 [resistant] | locus YJL187C, strain SWE1, active compounds read low 1.1 [resistant] | locus YLL041C, strain sdh2, active compounds read low 1.09 [resistant] | locus YOR106W, strain vam3, active compounds read low 1.13 [resistant] | locus YPL240C, strain hsp82, active compounds read low 1.11 [resistant]
